MCF10A rerep: A quantitative high throughput screen for small molecules that induce DNA re-replication in MCF 10a normal breast cells; MCF 10A DNA re-replication, Hoechst nuclear intensity, 48 h; Potency, µM (top dose mostly 46.1 µM), inactives show top-dose activity, positive = re-replication, hits mostly activators; 350,000 tested, 2.9% active; AID 624296, 2012; note: % of control where 0% means no effect; nearly all actives have a fitted effect of over 50% in size
ELG1 DNA repair: qHTS screen for small molecules that inhibit ELG1-dependent DNA repair in human embryonic kidney (HEK293T) cells expressing luciferase-tagged ELG1; Potency, µM (series often up to 46.1 µM), for the others: at the highest dose activity change, negative = inhibition, hits mostly inhibitors; 330,000 tested, 2.3% active; AID 504467, 2011; HEK293T ELG1-luciferase reporter, luminescence, 16 h; DNA damage induced by 5-fluorouridine; note: % is set by controls: 0 for no effect and ±100 for the full control effect; nearly all actives have a fitted effect of over 55% in size
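Step one: seed 2,000 cells per well. Step two: pin-transfer compound or DMSO alongside 5-fluorouridine. Step three: incubate 16 hr, 37 °C, 5% CO2. Step four: add ONE-Glo, wait 30 min, read luminescence.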
KB-3-1 tox: qHTS assay for MDR1-selective chemotherapeutics: Primary screen using the parental adenocarcinoma cell KB-3-1 | KB-3-1 viability, CellTiter-Glo ATP luminescence, 72 h | Potency, µM (series often up to 46.1 µM), usual class: cytotoxic | 400,000 tested, 1.4% active | AID 1347075, 2019; note: % is set by controls: 0 for no effect and ±100 for the full control effect; nearly all actives have a fitted effect of over 60% in size
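Parental KB-3-1 adenocarcinoma cells in phenol-red-free DMEM with 10% FBS were pin-treated with compounds at several concentrations, incubated 72 h at 37 °C, and viability read by CellTiter-Glo luminescence; concentration-effect curves were fitted after normalization.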
KB-V1 cytotox: qHTS assay for MDR1-selective chemotherapeutics: Primary screen using the drug-selected MDR subline cells KB-V1. KB-V1 MDR cells viability, CellTiter-Glo, 72 h. Potency, µM (top dose mostly 46.1 µM), actives largely listed as cytotoxic. 400,000 tested, 3.4% active; note: % is set by controls: 0 for no effect and ±100 for the full control effect; nearly all actives have a fitted effect of over 60% in size
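In this primary screen, KB-V1 cells overexpressing P-gp are incubated with library compounds (lowest to highest concentration) for 72 h at 37 degrees C before a luminescent ATP viability read.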
SW480 rerep: A quantitative high throughput screen for small molecules that induce DNA re-replication in SW480 colon adenocarcinoma cells | SW480 DNA re-replication, Hoechst DNA content imaging, 48 h | Potency, µM (highest dose often 46.1 µM), for inactives: at the top dose re-replication activation, most hits filed as activators | 340,000 tested, 1.8% active; note: % of control where 0% means no effect; nearly all actives have a fitted effect of over 55% in size
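Treated cells incubate 48 hr (37 C, 5% CO2), are stained 40 min with Hoechst, and nuclear fluorescence is enumerated; a rise in nuclei with high DNA signal marks re-replication.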
The depositor's hits bear a star; i = inactive; ? = inconclusive; / = no result shown; [ ] = another dose, or the depositor's remark. The list is not random: actives were taken first. Their share in the collection is about 8.1%. Calls come from the whole dose curve; as a rule, active = well fitted curve in the direction sought with a large enough effect; inconclusive = small, poorly fitted or top-dose-only effect, or another doubt; inactive = no such curve, though single readings can be large; an effect the other way counts as inactive or inconclusive. Potency is the fitted concentration of half-maximal effect.

SMILES | MCF10A rerep | ELG1 DNA repair | KB-3-1 tox | KB-V1 cytotox | SW480 rerep
CC1CCCCN1S(=O)(=O)c1ccc(S(=O)(=O)NCCc2ccncc2)cc1 (stereo unspecified) | 0% | -17% | i | 21µM* | -18%
Cc1ccc2nc3c(cc(C(=O)NCc4ccco4)c(=N)n3C3CCCC3)c(=O)n2c1 | / | -3% | / | / | /
Clc1ccc(CN2C3=NCCN3c3ccccc32)cc1Cl | 10% | ? | i | 21µM* | ?
COc1ccc(C)cc1NC(=O)C(=O)NNC(=O)COc1ccc(Cl)cc1 | 21µM* | ? | i | i | -7%
Cc1cc(-c2nc3cccnc3s2)ccc1NS(=O)(=O)c1cccs1 | 5.8µM* | ? | i | i | ?
Clc1ccc(Cc2nn3c(Cn4nnc5ccccc54)nnc3s2)cc1 | 13% | ? | i | 4.1µM* | -2%
Cc1ccc(NC(=O)CSc2nc3ccccc3c(=O)n2CCCC(=O)N2CCCC2)cc1 | 6% | -18% | 6.3µM* | ? | ?
Cc1ccc(S(=O)(=O)N2[C@@H](c3ccc(Br)cc3)C(C(=O)O)=CC[C@H]2c2cccc(C)c2)cc1 | -6% | -4% | i | i | ?
FC(F)(F)c1nc(-c2ccncc2)ncc1-c1nnnn1-c1ccccc1 | 2% | -1% | i | 21µM* | -9%
Cc1nn(Cc2cccc(C(=O)O)c2)c(C)c1[N+](=O)[O-] | -1% | 0% | i | ? | -6%
Cc1ccc(C)c(NC(=O)CN2C(=O)c3cccnc3Oc3ccc(C)cc32)c1 | / | / | i | i | /
CN(CCc1cn[nH]c1)C(=O)CC1C(=O)NCCN1Cc1ccccc1C(F)(F)F (stereo unspecified) | -3% | -8% | i | i | 3%
COc1ccccc1-n1c(=O)oc2ccc(Cl)cc2c1=O | 6.5µM* | -15% | ? | ? | 15%
NC(=O)c1ccc(N2CCN(c3ccccc3O)CC2)c([N+](=O)[O-])c1 | 0% | 16µM* | i | ? | -5%
COc1ccc(N2CCN(C(=O)CSc3nnc4n3C(C)(C)Cc3ccccc3-4)CC2)cc1 | 6% | 21µM* | ? | 5.2µM* | -6%
COc1ccccc1CNC(=O)C(=O)NCC1OCCN1S(=O)(=O)c1ccc(Br)cc1 (stereo unspecified) | 0% | ? | i | ? | 23µM*
O=C(CS(=O)(=O)c1cn(Cc2cccc(F)c2)c2ccccc12)N1CCOCC1 | 0% | 7% | i | 23µM* | -8%
COc1ccc(C2CC(C)(c3ccc(OC)cc3)Nc3ccccc3N2)cc1 (stereo unspecified) | ? | 1% | 21µM* | ? | ?
Cn1cccc1/C=C(\C#N)c1ccccc1 | -13% | 22% | i | i | -10%
CC(OC(=O)/C=C/c1ccco1)C(=O)Nc1cccc([N+](=O)[O-])c1 (stereo unspecified) | 6% | -15% | ? | 18µM* | ?
Cc1cccc(NC(=O)C2CCCN(c3cnccn3)C2)c1 (stereo unspecified) | 18µM* | 9% | i | i | ?
c1ccc(Nc2ncnc3c2oc2ccccc23)cc1 | 25% | / | i | i | 1%
O=C(O)c1ccc2c(c1)C1C=CCC1C(c1cc3c(cc1Br)OCO3)N2 (stereo unspecified) | ? | 4% | i | i | -18%
CCOC(=O)c1c2c3c(cccc3n(C)c1=O)C(=O)c1ccccc1-2 | 23% | ? | ? | 21µM* | 0%
O=C(c1ccccc1)c1ccc(-n2ccnc2)c([N+](=O)[O-])c1 | 2% | -9% | i | 18µM* | -4%
SMILES | MCF10A rerep | ELG1 DNA repair | KB-3-1 tox | KB-V1 cytotox | SW480 rerep
COc1ccccc1-c1nn(Cc2ccccc2)cc1/C=C/C(=O)O | -3% | 0% | i | i | -17%
C=CCOc1ccc(CN(C)c2ccc(S(=O)(=O)N3CCN(C)CC3)cc2[N+](=O)[O-])cc1 | ? | -15% | ? | 8.2µM* | 3%
CCCC(=O)Nc1ccccc1NC(=O)c1ccc(OC)cc1 | 2% | -8% | i | ? | 6%
O=C(Nc1cc(S(=O)(=O)N2CCOCC2)ccc1N1CCOCC1)c1ccccc1[N+](=O)[O-] | -5% | 0% | i | i | 1%
CC1CC(C)CN(CCCNC(=O)c2ccc(N3CCCC3=O)cc2)C1 (stereo unspecified) | -3% | 0% | i | ? | -5%
OCCNCCOCCOc1ccccc1-c1ccccc1 | 4% | 1% | i | i | 12%
CCOCCN1CCN(C(=O)CN2CCCC2=O)CC1 | 2% | 10% | ? | i | -8%
CCCCc1c(-c2ccccc2OC)ncn1Cc1cccc(-c2ccccc2)c1 | / | / | ? | 15µM* | /
CC(C)(C)C(=O)Nc1cccc(-c2nc3ccccc3[nH]2)c1 | -8% | -12% | i | i | -4%[9.22 µM]
CC(C(=O)N1CCOCC1)N1C(=O)C2C3C=CC(C4CC34)C2C1=O (stereo unspecified) | -8% | 8% | i | i | -3%
COc1ccc(/C=N/Nc2nonc2N)c(OC)c1 | -4% | 30% | ? | 4.1µM* | ?
COc1ccc(CCn2c(C)nc3ccccc3c2=O)cc1OC | 2% | ? | i | ? | -3%
COc1ccc(N2CCN(C(=O)COC(=O)[C@@H](NC(=O)OCc3ccccc3)C(C)C)CC2)cc1 | 4% | / | i | 6.5µM* | -1%
Cn1c(/N=C/c2ccccc2[N+](=O)[O-])nc2ccccc21 | 9% | 2% | i | i | -8%
O=C(/C=C/c1ccc(Cl)cc1)NC(=S)Nc1ccc(CN2CCOCC2)cc1 | 21µM* | 21% | i | i | 22%
CN(C)S(=O)(=O)c1ccc(Cl)c(NC(=O)CSc2nc3c(cc2C#N)C(=O)CC(C)(C)C3)c1 | 2.9µM* | -16% | i | i | ?
CC(=O)N[C@@H](Cc1c[nH]c2ccccc12)C(=O)OCC(=O)Nc1ccc2c(c1)OCO2 | 91% | / | i | i | 3%
Cc1nn(Cc2ccccc2Cl)c(Cl)c1C(=O)NCCc1ccccc1 | 11% | ? | i | i | -54%
